Screen size: about 390,000 compounds; about 4,000 (1%) were called active. Where a call stands in place of a potency, no number is given. Roughly 7% stayed inconclusive and do not appear here. Calls come from the whole dose curve; as a rule, active = well fitted inhibition curve with a large enough effect; inconclusive = small, poorly fitted or top-dose-only effect, or another doubt; inactive = no such curve, though single readings can be large or run the other way. Only a selection was taken, and actives are over-represented in it overall.
target: DNA polymerase iota (Homo sapiens) (UniProt Q9UNA4); experiment: qHTS for Inhibitors of Polymerase Iota; conditions: Pol iota fluorescent replication assay, 10 min; series mostly up to 115 µM
Method in brief: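 Pol iota at 10 nM preincubated 15 min with compounds at room temperature; reaction started with fluorescent substrate, 50 nM final. Fluorescence read kinetically at 0 and 10 min; buffer-only wells as negative control.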
Potency is the fitted concentration of half-maximal effect.

Sequence of DNA polymerase iota (Homo sapiens) (Q9UNA4 whole entry, looked up): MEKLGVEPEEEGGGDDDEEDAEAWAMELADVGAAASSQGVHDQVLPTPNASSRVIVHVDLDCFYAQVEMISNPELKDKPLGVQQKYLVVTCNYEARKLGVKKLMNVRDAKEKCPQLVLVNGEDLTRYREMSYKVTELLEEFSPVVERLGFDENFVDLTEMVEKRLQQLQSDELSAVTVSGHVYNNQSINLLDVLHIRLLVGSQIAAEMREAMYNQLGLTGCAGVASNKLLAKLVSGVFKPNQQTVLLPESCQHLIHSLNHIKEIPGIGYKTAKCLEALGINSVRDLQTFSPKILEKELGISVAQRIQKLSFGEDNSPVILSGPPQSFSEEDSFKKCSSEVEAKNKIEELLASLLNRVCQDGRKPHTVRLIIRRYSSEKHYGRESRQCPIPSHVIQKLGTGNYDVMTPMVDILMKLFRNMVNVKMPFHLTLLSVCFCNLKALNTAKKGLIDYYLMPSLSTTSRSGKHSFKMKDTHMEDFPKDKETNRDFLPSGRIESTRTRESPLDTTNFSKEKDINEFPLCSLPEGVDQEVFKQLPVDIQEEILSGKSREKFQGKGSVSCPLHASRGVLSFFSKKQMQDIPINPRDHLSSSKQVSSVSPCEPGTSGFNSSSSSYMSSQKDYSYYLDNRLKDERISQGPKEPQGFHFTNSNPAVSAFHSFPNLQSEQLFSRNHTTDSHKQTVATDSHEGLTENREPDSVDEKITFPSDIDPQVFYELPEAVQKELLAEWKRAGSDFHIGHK

| Compound | Potency |
| --- | --- |
| CN(C)C(CNC(=O)CCCOc1ccccc1)c1ccco1 (centres undefined) | inactive |
| Cc1ccc(CN(C(=O)c2ccccc2[N+](=O)[O-])c2ccccn2)cc1 | inactive |
| Cc1ccc(N2CC(c3nnc(Cc4ccccc4Cl)o3)CC2=O)cc1 (centres undefined) | inactive |
| Cc1ccc(NC(=O)c2cc(S(=O)(=O)NCCC3=CCCCC3)ccc2F)cc1C | inactive |
| CC1C(=O)Nc2ccc(S(=O)(=O)N3CCN(c4ccccc4F)CC3)cc2NC1=O (centres undefined) | inactive |
| ClC/C=C/C[n+]1ccccc1Cl | inactive |
| CS(=O)(=O)N(CC(=O)NCc1ccco1)c1ccc2c(c1)OCO2 | 70.8 µM (active) |
| CCOC(=O)CC1C(=O)NCCN1c1nc2c(C)cccn2c(=O)c1/C=C1\SC(=S)N(C(C)CC)C1=O (centres undefined) | 39.8 µM (active) |
| O=C(NC(=S)Nc1ccc(Cl)c(C(=O)O)c1)c1cncc(Br)c1 | inactive |
| O=C1Nc2ccc([N+](=O)[O-])cc2C1=Nc1cccc(CO)c1 | 7.94 µM (active) |
| Cc1ccc2c(=O)c(C(=O)c3cccc(Cl)c3)cn(CC(=O)NCc3ccccc3)c2n1 | inactive |
| CCOC(=O)c1c(S(=O)(=O)N2CCCC(C(=O)NCc3ccc(F)cc3)C2)c(C)n(CC)c1C (centres undefined) | inactive |
| CCOc1ccccc1NC(=O)CCn1cnnn1 | inactive |
| Cc1cccc(-n2ncc(C(=O)N3CCN(c4ccc(Cl)cc4)CC3)c2C2CCN(C(=O)OC(C)(C)C)CC2)c1 | inactive |
| Cc1cc(OC(C)C(=O)Nc2sc3c(c2C(N)=O)CCCC3)ccc1Cl (centres undefined) | inactive |
| Cc1ccc2onc(CC(=O)N3CCN(c4ccc(Cl)cc4)CC3)c2c1 | inactive |
| CN(C)c1ccc(/C=C/c2sc3ccccc3[n+]2C)cc1 | 79.4 µM (active) |
| CCOc1ccc(N(CC)S(=O)(=O)N2CCCC(C(=O)NCc3ccc(Cl)cc3)C2)cc1 (centres undefined) | inactive |
| Cc1nn(-c2ccc(F)cc2)c(Cl)c1/C=C(/CCC(=O)O)c1nc2ccccc2s1 | inactive |
| COc1cc(NC(=O)CSc2nc3nc(C)c(Cc4ccc(C)cc4)c(C)n3n2)cc(OC)c1OC | inactive |
| COc1cccc(N=C2SC(C(=O)Nc3cccc(Cl)c3)CC(=O)N2C)c1 (centres undefined) | inactive |
| CCOC(=O)N1CCC(c2cc(=O)n(-c3ccccc3)[nH]2)CC1 | 1.41 µM (active) |
| COC(=O)c1ccc(C(NC(=O)OCc2ccccc2)/C(C)=C/[C@@H](C)C(=O)NCc2ccc(OC)c(OC)c2)cc1 (some centres undefined) | inactive |
| O=C(O)CCCCCCCCc1cn(CN2C(=O)c3ccccc3C2=O)nn1 | inactive |
| O=C(COC(=O)c1ccccc1C(=O)N1CCN(c2ccccc2)CC1)NCc1ccccc1 | inactive |

| Compound | Potency |
| --- | --- |
| COc1ccc(Cl)cc1C(=O)NNC(=S)NC(=O)/C=C/c1ccco1 | inactive |
| CCOc1ccc(S(=O)(=O)Nc2ccc3oc4c(c3c2)CC(C)CC4)cc1 (centres undefined) | inactive |
| Cc1cc(/C=C2\SC(=O)N(C)C2=O)c(C)n1-c1cccc(C(=O)O)c1 | 17.8 µM (active) |
| O=C(CN1C(=O)CCn2nc(-c3ccccc3)cc21)NCc1ccccc1 | inactive |
| CN(CCC#N)c1ccc(C=O)cc1 | inactive |
| Cc1ccc(NC(=O)Cn2c(=O)n(-c3ccccc3)c(=O)c3c4c(sc32)CCCC4)cc1 | inactive |
| COCCCNC(=O)Cn1cc(/C=C(\C#N)C(=O)N2CCN(c3ccccc3)CC2)c2ccccc21 | inactive |
| CCN(CC)CCNC(=O)Cn1ncc2c3ccccc3n(Cc3ccccc3C)c2c1=O | inactive |
| COc1ccc(-n2c(=O)c3sc4ccccc4c3n(CC(=O)Nc3cccc(C)c3)c2=O)cc1 | inactive |
| CCOC(=O)c1cccc(NC(=O)c2cc(S(=O)(=O)N3CCCC(C)C3)cn2C)c1 (centres undefined) | inactive |
| Cc1cccc(NC(=O)CSc2nc3c(oc4ccccc43)c(=O)n2-c2ccc(F)cc2)c1 | inactive |
| O=C(Cc1ccccc1)Nc1sc2c(c1C(=O)Nc1ccc(Br)cc1)CCC2 | inactive |
| COc1ccc(C(=O)Nc2cccc(C(=O)OCc3cc(=O)n4c5c(sc4n3)CCCC5)c2)cc1 | inactive |
| N#Cc1ccsc1NC(=O)CN1CCCCC1 | inactive |
| COc1ccc(N2CCN(S(=O)(=O)c3ccc4c(c3)NC(=O)C(C)C(=O)N4)CC2)cc1 (centres undefined) | inactive |
| Cc1ccc(C)c(NC(=S)NNC(=S)Nc2ccc(C(C)C)cc2)c1 | inactive |
| O=C(Nc1ccccc1Cl)N1CCC(CN2CCCC2)CC1 | inactive |
| CC(C)(C)OC(=O)N1CCC(c2c(C(=O)NCc3ccccn3)cnn2-c2ccc(F)cc2)CC1 | inactive |
| CSc1ccccc1-c1nnc(NC(=O)c2ccc3c(c2)OCCO3)o1 | inactive |
| O=C(NC1=CC(=O)c2ccccc2C1=O)c1ccccc1 | 3.55 µM (active) |
| COc1ccc(Cn2c(=O)[nH]c3cc(C(=O)N4CCN(C(=O)c5ccco5)CC4)ccc3c2=O)cc1 | inactive |
| O=S(=O)(Nc1cccc2cccnc12)c1cccc2cccnc12 | inactive |
| CCOC(=O)c1scc(-c2ccccc2)c1S(=O)(=O)Nc1ccccc1F | inactive |
| Cc1ccc(/C=C/C(=O)Nc2ccc([N+](=O)[O-])c(NC(=O)/C=C/c3ccc(C)o3)c2)o1 | 25.1 µM (active) |

Reference: PubChem BioAssay AID588590 (National Center for Advancing Translational Sciences (NCATS), 2011)
